Source: PubChem BioAssay (several laboratories)
Hits are enriched below; roughly 4.1% of the tested compounds scored in any of these assays.
Mdm2-MdmX inh: human Mdm2/MdmX binding inhibition | AID 485346 | inhibition, % at 8 µM | SaOS-2 split-luciferase Mdm2/MdmX complementation, luminescence | 330,000 compounds, 3% hits | O15151+Q00987;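 active = inhibition of at least 50% at 8 µM in the primary screen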
Target sequence (O15151 whole entry, looked up): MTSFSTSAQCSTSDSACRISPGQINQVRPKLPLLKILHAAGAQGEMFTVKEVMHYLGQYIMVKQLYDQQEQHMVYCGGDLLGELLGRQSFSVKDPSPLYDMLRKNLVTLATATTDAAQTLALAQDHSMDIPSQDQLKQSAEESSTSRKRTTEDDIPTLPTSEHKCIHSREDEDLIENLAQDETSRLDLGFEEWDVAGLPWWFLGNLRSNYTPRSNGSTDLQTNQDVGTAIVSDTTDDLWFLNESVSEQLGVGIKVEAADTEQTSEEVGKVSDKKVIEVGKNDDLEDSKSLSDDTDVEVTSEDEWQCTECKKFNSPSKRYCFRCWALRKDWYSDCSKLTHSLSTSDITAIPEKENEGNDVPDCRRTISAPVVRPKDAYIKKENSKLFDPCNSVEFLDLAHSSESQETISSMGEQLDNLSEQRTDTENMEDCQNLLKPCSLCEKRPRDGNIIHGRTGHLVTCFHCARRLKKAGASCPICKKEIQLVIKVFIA
Target sequence (Q00987 whole entry, looked up): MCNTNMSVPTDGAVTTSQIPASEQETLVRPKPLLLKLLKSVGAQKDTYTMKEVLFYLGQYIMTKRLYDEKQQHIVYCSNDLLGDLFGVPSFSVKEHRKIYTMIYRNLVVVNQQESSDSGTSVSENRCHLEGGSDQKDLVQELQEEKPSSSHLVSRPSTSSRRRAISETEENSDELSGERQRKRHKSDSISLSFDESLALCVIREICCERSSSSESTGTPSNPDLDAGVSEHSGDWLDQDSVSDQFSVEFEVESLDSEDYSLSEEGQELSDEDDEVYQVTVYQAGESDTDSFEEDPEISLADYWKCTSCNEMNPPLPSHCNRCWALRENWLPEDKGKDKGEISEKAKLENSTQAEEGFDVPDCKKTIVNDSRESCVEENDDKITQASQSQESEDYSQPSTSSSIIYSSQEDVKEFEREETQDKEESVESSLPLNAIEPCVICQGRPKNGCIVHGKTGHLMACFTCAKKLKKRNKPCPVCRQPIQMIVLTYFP
aSyn UTR inh: MLPCN primary screen, SNCA 5' untranslated region | alpha-synuclein 5'UTR reporter, inhibitor activity | inhibition, % (tested at 7.5 µM) | 300,000 compounds, 0.82% hits; in the data active = inhibition above about 60%;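 note: H4 neuroglioblastoma cells stably carrying SNCA 5'UTR luciferase fusion; 0% = DMSO wells and 100% = positive control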
Jurkat NFkB inh: inhibitors of the PMA/ionomycin-induced NF-kB reporter in Jurkat cells; 330,000 compounds, 0.53% hits; inhibition, % at 4 µM; PMA/ionomycin-induced NF-kB luciferase reporter, luminescence; AID 435003; in the data active = inhibition above about 50%
697 NFkB inh: lowers PMA/ionomycin-induced NF-kB signal in 697 B cells; 697 B-cell NF-kB luciferase reporter, 16 h; inhibition, % at 4 µM; 330,000 compounds, 0.33% hits; AID 435022; in the data active = inhibition above about 35%
Gli-Sufu antag: Gli-Sufu pathway antagonism | Sufu-KO-LIGHT fibroblasts, Gli luciferase reporter luminescence | inhibition, % at 5 µM | 340,000 compounds, 0.74% hits;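 active = inhibition above about 55%, limit read from the data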;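 note: 0% = DMSO-treated cells and 100% = wells with medium but no cells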
KLF5 inh: kruppel-like factor 5 inhibition; DLD-1 KLF5 promoter-luciferase reporter, luminescence; inhibition, % at 5 µM; 290,000 compounds, 0.23% hits; AID 1700;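 active = inhibition above a per-plate limit of that plate's mean compound inhibition plus 3 SD, cut at about 60% in these data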;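 note: 0% = DMSO wells and 100% = LY294002 at 200 µM; higher means less KLF5 promoter-driven luciferase light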
Mdm2-MdmX conf: confirmation of human Mdm2/MdmX interaction inhibitors. Mdm2-MdmX binding, luminescent assay. 10,000 compounds, 55% hits. AID 489028. shares compounds with Mdm2-MdmX inh. inhibition, % at 8 µM; in the data active = inhibition above about 40%
Full FLuc ctr: full-length luciferase inhibition in Mdm2/MdmX counter-screen; AID 504607; inhibition, % at 8 µM; 6,200 compounds, 77% hits; SaOS-2 full-length luciferase counterscreen, luminescence; shares compounds with Mdm2-MdmX inh;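 active = mean inhibition at 8 µM reaching about 37%, which flags the compound as non-specific, limit read from the data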;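 note: p53-null SaOS-2 cells with luciferase driven by a doxycycline-inducible promoter; compound on cells about two nights before reading with doxycycline added after day one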
Gli-Sufu confirm: confirmation of Gli-SUFU pathway antagonists | AID 602428 | 2,500 compounds, 40% hits | inhibition, % at 5 µM | Sufu-KO-LIGHT cells, Gli luciferase reporter, luminescence | shares compounds with Gli-Sufu antag;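 active = mean inhibition at 5 µM reaching about 45%, limit read from the data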;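 note: plate controls were DMSO-treated cells for no effect and wells lacking cells for full effect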
SufuKO cytotox: cytotoxicity counter-screen for Gli-SUFU antagonists. Sufu-KO-LIGHT cells cytotoxicity, ATP luminescence. shares compounds with Gli-Sufu antag. 2,500 compounds, 32% hits. cytotoxicity, % at 5 µM;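 active = mean cytotoxicity at 5 µM above about 25%, limit read from the data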;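 note: cells exposed to compound overnight for roughly 16 to 18 hours; plate controls were DMSO wells with cells for no effect and medium without cells for full effect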
Wnt3a counter: counter-screen for Gli-SUFU antagonists: Wnt3a reporter inhibition | shares compounds with Gli-Sufu antag | inhibition, % at 6.25 µM | 2,500 compounds, 20% hits | Wnt-LIGHT cells, Wnt3a-driven luciferase reporter, luminescence;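 active = mean inhibition above about 25%, limit read from the data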
* marks the source's active call; other numbers are inactive results; . = no result given.

SMILES | Mdm2-MdmX inh | aSyn UTR inh | Jurkat NFkB inh | 697 NFkB inh | Gli-Sufu antag | KLF5 inh | Mdm2-MdmX conf | Full FLuc ctr | Gli-Sufu confirm | SufuKO cytotox | Wnt3a counter
CCN(CC)c1nc(-c2ccccn2)nc(-c2ccccc2)c1C#N | 58.5* | 35.3 | 4.3 | 8.9 | 62.9* | -3.9 | 37.5 | . | 25.0 | 12.0 | 10.2
C=CCn1c(Oc2ccc(C=O)cc2OCC)nc2c1c(=O)n(C)c(=O)n2C | -23.8 | 2.0 | 2.9 | -8.6 | 10.1 | -19.1 | . | . | . | . | .
Cc1noc(C)c1C(=O)Nc1nccs1 | 10.2 | 7.6 | -0.4 | -6.0 | 3.0 | -28.4 | . | . | . | . | .
COc1ccc(C(=O)/C=C/C(=O)N(Cc2ccc3c(c2)OCO3)C(C(=O)NC2CCCCC2)c2ccncc2)c(O)c1 (centres undefined) | 26.1 | -10.1 | -9.3 | 6.4 | 8.4 | 10.4 | . | . | . | . | .
COC(=O)/C=c1/s/c(=C(\C#N)C(=O)NCc2ccco2)n(-c2ccccc2)c1=O | 11.2 | -34.4 | 13.1 | -26.3 | -13.9 | 3.1 | . | . | . | . | .
Cc1nc2c(-c3ccc(Cl)cc3)cnn2c2c1CCC2 | -21.1 | -122.5 | -46.6 | -22.1 | -36.2 | -19.3 | . | . | . | . | .
CC(=O)c1ccc(NC(=O)Nc2ccc([N+](=O)[O-])cc2)cc1 | -25.3 | -148.0 | -69.3 | -67.2 | -1.6 | 10.4 | . | . | . | . | .
CCO[C@H]1OC(C(=O)N2CCOCC2)=C[C@@H](C2CC2)[C@@H]1CCCO | -17.4 | 12.7 | 9.4 | -7.0 | 98.7* | -11.9 | . | . | 25.6 | -5.5 | 0.0
Cc1ccc(-c2csc3ncnc(SCC(=O)c4ccc5c(c4)OCCO5)c23)cc1 | 20.0 | 9.9 | -13.0 | 1.9 | 5.4 | -28.4 | . | . | . | . | .
O=C(CNS(=O)(=O)c1c(F)cccc1F)NC1CCCc2ccccc21 (centres undefined) | 22.2 | . | 17.2 | 6.6 | 14.4 | . | . | . | . | . | .
CCCCCCc1cc2cc(C(=O)Nc3ccccc3)c(=O)oc2cc1O | 96.6* | 91.7* | 28.5 | -84.7 | 73.5* | -43.4 | 60.6* | 57.2* | 64.2* | 30.3* | 79.5*
COc1ccc(OCC(O)Cn2c(=N)n(Cc3ccccc3)c3ccccc32)cc1 (centres undefined) | 53.7* | 2.0 | 26.5 | -12.7 | 52.1 | 0.6 | 43.2* | 65.3* | 33.0 | 30.9* | -14.1
COc1ccc(C(=O)OCC(=O)Nc2c(C)n(C)n(-c3ccccc3)c2=O)cc1OC | -1.3 | . | -7.5 | 2.9 | 3.6 | . | . | . | . | . | .
COc1cc(C(=O)OCCCc2cc3ccccc3c(=O)o2)cc(OC)c1OC | 13.7 | . | 21.8 | 6.8 | -3.9 | . | . | . | . | . | .
COc1cccc(CC(=O)n2nc(N)c3cc4ccc(OC)cc4nc32)c1 | 64.1* | 40.7 | 2.1 | -93.4 | -1.8 | -22.4 | -7.8 | . | . | . | .
CCN(CC)c1ccc(/C=N/NC(=O)c2c(Cl)cnn2C)c(O)c1 | 70.9* | 90.0* | 31.8 | -2.9 | 87.4* | 35.1 | 81.1* | 26.9 | 67.5* | 33.5* | 58.7*
Cc1cc(C)cc(NC(=O)CCc2nc3sc4c(c3c(=O)[nH]2)CCCC4)c1 | 82.1* | 16.7 | 11.6 | 31.9 | -58.6 | . | 94.4* | 95.8* | . | . | .
O=C(COC(=O)Cc1n[nH]c(=O)c2ccccc12)Nc1ccc(Cl)cc1F | 22.1 | -24.4 | -6.5 | 24.7 | 1.9 | -8.7 | . | . | . | . | .
CC(=O)N1c2ccc(S(=O)(=O)N3CCCCC3)cc2CC1C (centres undefined) | 16.3 | 1.9 | -16.3 | -15.3 | -12.9 | -9.6 | . | . | . | . | .
COc1ccccc1CN(C(=O)Cc1cccs1)C(C(=O)NC1CCCC1)c1ccncc1 (centres undefined) | -4.8 | -37.4 | -16.7 | -9.5 | 55.5* | 14.0 | . | . | 25.0 | 26.9* | -9.2
Cc1ccccc1C(=O)N1CCN(c2ccccn2)CC1 | 18.8 | -10.8 | 16.3 | 16.5 | -15.2 | 5.2 | . | . | . | . | .
COc1ccc(CN2CCN(Cc3cccc(Oc4ccccc4)c3)CC2)c(OC)c1OC | -6.3 | 1.1 | -14.6 | -6.7 | 51.4 | -22.8 | . | . | 25.4 | 26.1* | -45.8
COc1ccc(CNCC(O)(c2ccccc2)c2ccccc2)cc1OC | 17.3 | 6.6 | 12.2 | 3.4 | 53.4 | -23.3 | . | . | 15.1 | 13.8 | -10.6
CSc1nc(-c2ccc(C)cc2)nc(C(Cl)Cl)n1 | 97.3* | 32.3 | 28.0 | -21.2 | 17.2 | -18.2 | 94.8* | 39.9* | . | . | .
O=[N+]([O-])c1nn(-c2ccc3c(c2)OCCO3)n(O)c1=Nc1ccc(Cl)cc1 | 86.0* | 12.0 | 39.0 | 9.9 | 57.2* | 21.1 | 92.0* | 50.8* | 59.5* | 17.4 | 43.7*
SMILES | Mdm2-MdmX inh | aSyn UTR inh | Jurkat NFkB inh | 697 NFkB inh | Gli-Sufu antag | KLF5 inh | Mdm2-MdmX conf | Full FLuc ctr | Gli-Sufu confirm | SufuKO cytotox | Wnt3a counter
CCCc1c(CC)c(=N)c2ccccc2n1C | 8.1 | 6.0 | -7.9 | -49.1 | 51.5 | -8.5 | . | . | 58.8* | 23.6 | 0.8
COc1ccc(OC)c(C(=O)NC(CC(N)=O)c2ccc(NCCN3CCOCC3)c([N+](=O)[O-])c2)c1 (centres undefined) | 11.8 | 24.2 | -25.3 | -12.3 | 94.4* | . | . | . | 10.7 | 8.9 | -22.7
COc1cc(C(=O)NCC(c2ccco2)N2CCOCC2)cc(OC)c1OC (centres undefined) | 8.5 | -5.1 | 7.8 | -8.8 | -1.3 | . | . | . | . | . | .
CCOc1cc(S(=O)(=O)NCc2cccs2)ccc1Cl | 30.1 | -19.1 | -3.2 | -0.5 | 0.3 | -44.7 | . | . | . | . | .
Cc1cccc(-n2ncc3c(N(C)C4CCCCC4)ncnc32)c1 | 90.1* | 66.0* | 27.2 | -79.2 | 55.6* | . | 87.0* | 84.5* | 76.4* | 68.9* | 99.0*
CC(OC(=O)CC1CCCCC1)C(=O)Nc1ccc(F)cc1 (centres undefined) | -1.8 | 0.5 | 3.9 | -13.2 | -3.5 | . | . | . | . | . | .
Cc1ccc(OCc2nnc(SC(C)C(=O)O)n2-c2ccccc2)cc1 (centres undefined) | 22.6 | 4.3 | -10.5 | -2.7 | -22.2 | -15.0 | . | . | . | . | .
CN(C)S(=O)(=O)c1cccc(C(=O)OCC(=O)Nc2ccc3c(c2)OCCO3)c1 | -5.1 | . | -11.7 | 1.0 | -1.4 | . | . | . | . | . | .
N#C/C(=C\Nc1ccc2cn[nH]c2c1)c1nc(-c2ccc(Cl)cc2)cs1 | 50.4* | 3.5 | -3.5 | 1.1 | -4.0 | 0.1 | 13.9 | . | . | . | .
